This is an account of results in PubChem BioAssay (NCATS).

Each structure is given as a SMILES string. Values without a mark were called inactive. Records with an inconclusive call do not appear. Activity calls are given as the source filed them. Unless noted, calls come from the whole dose curve; as a rule, active = well fitted curve in the direction sought with a large enough effect; inconclusive = small, poorly fitted or top-dose-only effect, or another doubt; inactive = no such curve, though single readings can be large; an effect the other way counts as inactive or inconclusive. Where a SMILES comes first, the peptide text is derived from it. [ ]: non-standard residue; d: D form. The star is where a group is joined. Fmoc = O=C(OCC1c2ccccc2-c2ccccc21)*; AMC = Cc1cc(=O)oc2cc(N*)ccc12; Cha = N[CH](CC1CCCCC1)C(=O)O Some results are limits rather than exact numbers.

Assay [1] relates to Zika virus NS2B-NS3 protease. Put plainly: Primary screen GU AMC qHTS for Zika virus inhibitors (AID 1347154).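 For activity change, negative = inhibition: 0% = no-inhibitor control and -100% = no-enzyme control.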 Note: nearly all actives have a fitted effect of over 70% in size. Note: potency is the fitted concentration of half-maximal effect. The procedure, abridged: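 Unlinked Zika NS2B hydrophilic domain–NS3 protease complex at 25 nM in 10 mM Tris-HCl pH 8.0, 0.01% Tween 20, with an AMC peptide substrate. Fluorescence change (340/450 nm) over 15 min at room temperature, normalized to controls, fitted to 4-parameter Hill.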
(In general: Quantitative high-throughput screening tests each substance at several concentrations.)

A short description of assay [2]: Primary qHTS for small molecule stabilizers of the endoplasmic reticulum resident proteome: Secreted ER Calcium Modulated Protein (SERCaMP) assay (AID 1508630). Note: % is set by controls: 0 for no effect and ±100 for the full control effect. In a few lines: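 The SH-SY5Y reporter protocol was run at 3 concentrations up to 38.3 uM (primary) or 11 concentrations (follow-up): 16 h compound, 100 nM thapsigargin for 4 h, then extracellular luciferase luminescence.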

The target of assay [3] is Cytochrome P450 1A2 (Homo sapiens) (UniProt P05177). Description: p450-cyp1a2 (AID 410; calls by dose curve; note: potency is the fitted concentration of half-maximal effect;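 for activity change, negative = inhibition: -100% = full effect of reference inhibitor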). In a few lines: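 20nM CYP1A2, 100uM Luciferin-ME (=Km), 100mM KPO4; cpd 10 min RT; +NADPH regen, 60 min RT; stop/detect 20 min; luminescence. Normalized to furafylline 57 uM = full inhibition.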
Chain of Cytochrome P450 1A2 (Homo sapiens) (P05177 whole entry, looked up): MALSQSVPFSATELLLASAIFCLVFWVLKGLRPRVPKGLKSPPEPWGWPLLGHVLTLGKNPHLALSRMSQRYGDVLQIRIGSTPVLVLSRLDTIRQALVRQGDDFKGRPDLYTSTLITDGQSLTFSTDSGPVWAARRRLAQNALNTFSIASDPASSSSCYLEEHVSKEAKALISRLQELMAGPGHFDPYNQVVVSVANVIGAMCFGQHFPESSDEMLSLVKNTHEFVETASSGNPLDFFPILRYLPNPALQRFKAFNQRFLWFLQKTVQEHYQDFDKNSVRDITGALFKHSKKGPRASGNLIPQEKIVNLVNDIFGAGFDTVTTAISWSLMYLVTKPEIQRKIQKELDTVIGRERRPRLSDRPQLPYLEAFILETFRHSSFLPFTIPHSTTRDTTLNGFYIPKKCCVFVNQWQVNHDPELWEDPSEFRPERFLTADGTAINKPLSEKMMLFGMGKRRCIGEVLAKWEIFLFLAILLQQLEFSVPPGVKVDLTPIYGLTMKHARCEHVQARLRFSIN
The target of assay [4] is Glucocorticoid receptor (Homo sapiens) (UniProt P04150). Description: GR-GFP Redistribution (AID 450;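 active = compounds whose dose series gives a full or clear partial fitted curve of increased nuclear translocation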; note: potency is the fitted concentration of half-maximal effect). The note with it: U2OS GR-GFP nuclear translocation, laser cytometry, 2 h.
Chain of Glucocorticoid receptor (Homo sapiens) (P04150 whole entry, looked up): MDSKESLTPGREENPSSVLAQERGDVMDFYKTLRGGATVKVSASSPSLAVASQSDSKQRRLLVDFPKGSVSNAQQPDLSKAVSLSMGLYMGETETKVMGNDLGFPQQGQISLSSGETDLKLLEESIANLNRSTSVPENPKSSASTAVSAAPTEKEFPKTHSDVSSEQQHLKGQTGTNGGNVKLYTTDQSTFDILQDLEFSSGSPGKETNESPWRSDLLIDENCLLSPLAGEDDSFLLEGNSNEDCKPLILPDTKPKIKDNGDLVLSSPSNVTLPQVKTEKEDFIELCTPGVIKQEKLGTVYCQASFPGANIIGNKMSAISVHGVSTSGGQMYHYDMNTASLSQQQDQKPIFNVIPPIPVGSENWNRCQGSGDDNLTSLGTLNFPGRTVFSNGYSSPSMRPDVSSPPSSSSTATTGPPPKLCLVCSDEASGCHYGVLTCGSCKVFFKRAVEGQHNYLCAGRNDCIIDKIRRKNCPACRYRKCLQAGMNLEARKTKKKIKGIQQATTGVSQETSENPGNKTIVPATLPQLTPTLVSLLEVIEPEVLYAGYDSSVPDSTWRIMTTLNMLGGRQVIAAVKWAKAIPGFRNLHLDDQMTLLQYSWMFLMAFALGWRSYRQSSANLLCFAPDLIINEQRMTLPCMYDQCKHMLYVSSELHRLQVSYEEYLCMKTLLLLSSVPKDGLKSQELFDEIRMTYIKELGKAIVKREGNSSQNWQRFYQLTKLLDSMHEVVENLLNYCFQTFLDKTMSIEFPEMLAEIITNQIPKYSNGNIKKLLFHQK
For assay [5] the target is unchanged. Put plainly: GR-EFC Redistribution (AID 451; calls by dose curve; note: potency is the fitted concentration of half-maximal effect). The note with it: CHO-K1 GR-EFC translocation, beta-gal luminescence, 2 h. In a few lines:
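CHO-K1 cells expressing nuclear EA and GR-ED fragments of b-gal; compounds titrated up to 46 uM final, 2 h at 37 C. GR nuclear translocation read as complemented b-gal luminescence after 1 h RT detection.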

Assay [6] concerns the target Mitogen-activated protein kinase 10 (Mus musculus) (UniProt Q61831). Description: JNK3 AlphaScreen Assay (AID 530; active = well fitted curve in either direction with a large enough effect, not every such curve was filed as active;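 note: kinase came from lysate of stimulated human HepG2 cells; signal reports phosphorylation of biotinylated GST-cJun 1-79 at Ser73 with 10 µM ATP; % is set by controls: 0 for no effect and ±100 for the full control effect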). In a few lines:
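HepG2 lysate (IL-1b/TNFa pre-activated) + biotin-GST-cJun 1-79 + anti-pSer73 cJun; cpd titration, 15 min RT; ATP 10 uM start; Tris pH 7.6, MgCl2, DTT, vanadate; beads in EDTA buffer; AlphaScreen.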

In assay [7] the target is Cytochrome P450 3A4 (Homo sapiens) (UniProt P08684). Put plainly: qHTS Assay for Activators of Cytochrome P450 3A4 (AID 885). Note: nearly all actives have a fitted effect of over 65% in size. The procedure, abridged:
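CYP3A4 activity: Luciferin-PPXE O-dealkylation, 25uM substrate, 200mM KPO4, RT throughout. Read-out is luciferase luminescence; higher values reflect activation.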

Assay [8] deals with Cytochrome P450 2C19 (Homo sapiens) (UniProt P33261). Description: qHTS Assay for Inhibitors and Substrates of Cytochrome P450 2C19 (AID 899). Note: % is set by controls: 0 for no effect and ±100 for the full control effect; nearly all actives have a fitted effect of over 60% in size. In a few lines: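 5 nM human CYP2C19 with 10uM Luciferin-H EGE (at KM) in 50mM KPO4, compound preincubated 10 min at 37C, then NADPH regeneration for 60 min at 37C. Luciferin read by luminescence after detection reagent; normalized to 57uM ketoconazole as full inhibition.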
Chain of Cytochrome P450 2C19 (Homo sapiens) (P33261 whole entry, looked up): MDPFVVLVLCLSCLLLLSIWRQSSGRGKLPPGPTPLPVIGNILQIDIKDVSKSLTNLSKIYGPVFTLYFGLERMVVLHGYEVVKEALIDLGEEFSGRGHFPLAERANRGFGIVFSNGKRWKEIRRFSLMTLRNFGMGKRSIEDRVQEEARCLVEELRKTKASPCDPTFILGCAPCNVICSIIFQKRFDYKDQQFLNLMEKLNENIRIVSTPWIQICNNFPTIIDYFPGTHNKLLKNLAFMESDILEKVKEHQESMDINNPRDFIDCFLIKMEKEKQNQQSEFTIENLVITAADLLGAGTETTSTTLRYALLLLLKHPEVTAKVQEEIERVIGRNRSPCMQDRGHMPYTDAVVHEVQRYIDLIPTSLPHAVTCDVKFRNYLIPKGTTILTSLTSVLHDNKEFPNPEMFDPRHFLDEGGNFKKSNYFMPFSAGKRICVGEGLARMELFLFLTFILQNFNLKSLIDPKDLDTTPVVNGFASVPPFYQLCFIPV

The target of assay [9] is Ubiquitin carboxyl-terminal hydrolase 1 (Homo sapiens) (UniProt O94782). Put plainly: Inhibitors of USP1/UAF1: Pilot qHTS (AID 504865).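 Note: rhodamine fluorescence freed from ubiquitin-rhodamine substrate followed over time; top concentration of the series differs between compounds; % is set by controls: 0 for no effect and ±100 for the full control effect; nearly all actives have a fitted effect of over 35% in size.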 The procedure, abridged: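 Kinetic fluorescence assay: 1nM USP1/UAF1, 15 min compound preincubation, then 150nM Ub-Rho; 480/540 nm.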
Chain of Ubiquitin carboxyl-terminal hydrolase 1 (Homo sapiens) (O94782 whole entry, looked up): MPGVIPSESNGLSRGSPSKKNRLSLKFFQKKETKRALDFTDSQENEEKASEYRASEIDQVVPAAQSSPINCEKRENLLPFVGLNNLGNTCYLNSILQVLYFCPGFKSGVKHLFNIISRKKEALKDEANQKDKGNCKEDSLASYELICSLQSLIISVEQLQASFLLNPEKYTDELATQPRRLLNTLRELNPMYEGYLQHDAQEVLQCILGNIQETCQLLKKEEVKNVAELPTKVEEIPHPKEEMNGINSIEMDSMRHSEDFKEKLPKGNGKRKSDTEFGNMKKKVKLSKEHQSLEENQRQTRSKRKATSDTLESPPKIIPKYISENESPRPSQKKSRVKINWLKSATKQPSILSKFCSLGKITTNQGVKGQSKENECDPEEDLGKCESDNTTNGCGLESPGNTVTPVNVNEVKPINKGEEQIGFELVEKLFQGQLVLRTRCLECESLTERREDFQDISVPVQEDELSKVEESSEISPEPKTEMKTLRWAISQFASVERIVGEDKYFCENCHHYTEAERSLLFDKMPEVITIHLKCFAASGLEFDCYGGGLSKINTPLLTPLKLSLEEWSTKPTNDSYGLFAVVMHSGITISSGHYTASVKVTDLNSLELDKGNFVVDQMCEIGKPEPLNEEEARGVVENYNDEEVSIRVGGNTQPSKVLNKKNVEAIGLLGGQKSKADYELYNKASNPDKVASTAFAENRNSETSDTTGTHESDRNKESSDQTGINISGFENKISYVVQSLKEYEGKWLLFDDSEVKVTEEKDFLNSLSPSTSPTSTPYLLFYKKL
Assay [10] has as its target DNA dC->dU-editing enzyme APOBEC-3G (Homo sapiens) (UniProt Q9HC16). Description: qHTS for inhibitors of Vif-A3G interactions: Validation (AID 588379). Note: 0% is about no effect. The procedure, abridged:
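Yellow fluorescence (Ex 488, Em 500-530) of Vif-coexpressing HeLa A3G-eYFP cells, scanned by Acumen cytometer, reports blocked A3G degradation. Cells plated at 700/well overnight at 37 deg C before compound addition, then a further overnight compound incubation at 37 deg C.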

A short description of assay [11]: Confirmatory qHTS for small molecule stabilizers of the endoplasmic reticulum resident proteome: Secreted ER Calcium Modulated Protein (SERCaMP) assay (AID 1508628). Note: % is set by controls: 0 for no effect and ±100 for the full control effect; nearly all actives have a fitted effect of over 40% in size. The procedure, abridged:
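GLuc-SERCaMP-expressing SH-SY5Y cells, pretreated 16 h with compound, are challenged with thapsigargin to empty ER calcium stores; after 4 h, coelenterazine is added directly to the medium and luminescence is imaged.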

Assay [12] can be described thus: AP1 Signaling Pathway (AID 357; active = well fitted curve in either direction with a large enough effect, not every such curve was filed as active;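 note: ME-180 reporter cells stimulated with EGF at its EC50 level; % is set by controls: 0 for no effect and ±100 for the full control effect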). Particulars: ME-180 AP-1-bla reporter, EGF-induced, beta-lactamase ratio, 5 h; at 38 µM (top of the series). In a few lines:
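Modulation of EGF-driven AP-1 transcription was assessed with a beta-lactamase reporter in ME-180 cells. Compound and EC50 EGF were co-incubated 5 hours at 37 °C before 2.5-hour CCF4 loading at room temperature and dual-emission reading.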

Assay [13] in a line: NFAT Signaling Pathway (AID 444; active = well fitted curve in either direction with a large enough effect, not every such curve was filed as active;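 note: carbachol stimulus at about its EC50 of 1 µM final; % is set by controls: 0 for no effect and ±100 for the full control effect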). Particulars: Jurkat NFAT-bla M1, carbachol, beta-lactamase ratio, 5 h; at 38 µM (top of the series). In a few lines: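 Jurkat cells with NFAT-driven β-lactamase reporter and co-expressed M1 receptor, stimulated with carbachol (final 1 uM, ~EC50), compound titration, 5 h at 37 °C. CCF4 loaded 1 h at RT; 460/530 nm ratio gave %activity and AC50.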

Assay [14] can be described thus: Stat Signaling Pathway (AID 446; active = well fitted curve in either direction with a large enough effect, not every such curve was filed as active). The note with it: ME-180 (cervical carcinoma) SIE beta-lactamase reporter, IL-6 stimulated, 5 h; at 38 µM (top of the series). In a few lines:
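Compound effects on IL-6-induced STAT reporter activity were measured in ME-180 cells. After overnight culture, cells were co-treated with 40 pM IL-6 for 5 hrs before beta-lactamase substrate loading at room temperature.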

The target in assay [15] is 3',5'-cyclic-AMP phosphodiesterase 4B (Homo sapiens) (UniProt Q07343). Put plainly: qHTS Assay for Inhibitors of PDE-IV (AID 607; active = well fitted activation curve with a large enough effect in the main read-out, with a control signal flat, not every such curve was filed as active; note: % of control where 0% means no effect). In a few lines: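 ACTOne HEK293 cells carry a modified cAMP-gated CNG channel and express endogenous PDE4; plated 1000 cells/well, compounds up to 22.9 uM final. Membrane-potential dye fluorescence (ex 535/em 590) was read; parental cells received 10 uM forskolin + 100 uM RO 20-1724.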
Chain of 3',5'-cyclic-AMP phosphodiesterase 4B (Homo sapiens) (Q07343 whole entry, looked up): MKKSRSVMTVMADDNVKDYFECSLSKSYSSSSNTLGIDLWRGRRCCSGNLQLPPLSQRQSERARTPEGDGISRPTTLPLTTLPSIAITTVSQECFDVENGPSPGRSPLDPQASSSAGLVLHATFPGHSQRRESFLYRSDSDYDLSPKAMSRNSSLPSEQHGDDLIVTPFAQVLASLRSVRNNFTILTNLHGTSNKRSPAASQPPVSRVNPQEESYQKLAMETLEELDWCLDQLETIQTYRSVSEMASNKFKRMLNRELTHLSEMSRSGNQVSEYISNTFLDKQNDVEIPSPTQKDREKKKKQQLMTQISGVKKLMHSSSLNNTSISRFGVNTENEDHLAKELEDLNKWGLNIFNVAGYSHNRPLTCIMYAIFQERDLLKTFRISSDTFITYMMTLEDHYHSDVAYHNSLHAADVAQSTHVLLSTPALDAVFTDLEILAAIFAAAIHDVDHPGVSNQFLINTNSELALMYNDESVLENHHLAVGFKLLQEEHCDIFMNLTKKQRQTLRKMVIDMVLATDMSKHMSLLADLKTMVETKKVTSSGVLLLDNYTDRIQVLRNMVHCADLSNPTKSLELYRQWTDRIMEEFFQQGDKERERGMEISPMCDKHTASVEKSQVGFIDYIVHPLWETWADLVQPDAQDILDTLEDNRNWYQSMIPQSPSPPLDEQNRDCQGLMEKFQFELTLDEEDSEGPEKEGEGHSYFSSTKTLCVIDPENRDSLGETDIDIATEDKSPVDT

In assay [16] the target is Cytochrome P450 2C9 (Homo sapiens) (UniProt P11712). Put plainly: qHTS Assay for Inhibitors and Substrates of Cytochrome P450 2C9 (AID 883). Note: % is set by controls: 0 for no effect and ±100 for the full control effect; nearly all actives have a fitted effect of over 60% in size. In a few lines:
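Human CYP2C9 (10nM) with Luciferin-H at 100uM (its KM) in 25mM KPO4; compound preincubated 10 min at 37C, then NADPH regeneration for 60 min at 37C. Luciferin read by luminescence after detection reagent; normalized to 57uM sulphaphenazole as full inhibition.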

For assay [17], the target named is Cytochrome P450 2D6 (Homo sapiens) (UniProt P10635). Put plainly: qHTS Assay for Inhibitors and Substrates of Cytochrome P450 2D6 (AID 891).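 Note: luciferin methyl ether substrate demethylated by CYP2D6 with NADPH regeneration; % is set by controls: 0 for no effect and ±100 for the full control effect; nearly all actives have a fitted effect of over 60% in size.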 In a few lines:
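Luminescent read-out of luciferin formed by 5 nM human CYP2D6 demethylating 30 uM Luciferin-ME EGE (Km level) over 60 min at room temperature after NADPH regeneration addition. Data normalized to full inhibition by 1.43 uM quinidine.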

The nature of assay [18]: Cell Viability qHTS for small molecule stabilizers of the endoplasmic reticulum resident proteome (AID 1508629). Particulars: cell viability counter-screen, 100 nM thapsigargin for final 4 h.

Chain of Cytochrome P450 3A4 (Homo sapiens) (P08684 whole entry, looked up): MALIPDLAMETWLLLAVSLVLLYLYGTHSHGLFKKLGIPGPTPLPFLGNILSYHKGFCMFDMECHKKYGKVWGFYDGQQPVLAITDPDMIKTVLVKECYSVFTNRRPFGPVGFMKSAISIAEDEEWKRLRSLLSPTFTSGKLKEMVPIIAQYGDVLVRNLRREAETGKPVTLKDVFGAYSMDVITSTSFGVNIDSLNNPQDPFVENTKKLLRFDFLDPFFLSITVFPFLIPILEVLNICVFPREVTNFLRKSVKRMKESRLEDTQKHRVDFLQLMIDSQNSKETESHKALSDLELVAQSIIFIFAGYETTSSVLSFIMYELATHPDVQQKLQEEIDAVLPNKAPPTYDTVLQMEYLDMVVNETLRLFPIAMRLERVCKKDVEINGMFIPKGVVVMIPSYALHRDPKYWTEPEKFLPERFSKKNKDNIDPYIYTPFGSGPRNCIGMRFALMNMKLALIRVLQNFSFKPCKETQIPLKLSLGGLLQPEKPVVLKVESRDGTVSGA
Chain of DNA dC->dU-editing enzyme APOBEC-3G (Homo sapiens) (Q9HC16 whole entry, looked up): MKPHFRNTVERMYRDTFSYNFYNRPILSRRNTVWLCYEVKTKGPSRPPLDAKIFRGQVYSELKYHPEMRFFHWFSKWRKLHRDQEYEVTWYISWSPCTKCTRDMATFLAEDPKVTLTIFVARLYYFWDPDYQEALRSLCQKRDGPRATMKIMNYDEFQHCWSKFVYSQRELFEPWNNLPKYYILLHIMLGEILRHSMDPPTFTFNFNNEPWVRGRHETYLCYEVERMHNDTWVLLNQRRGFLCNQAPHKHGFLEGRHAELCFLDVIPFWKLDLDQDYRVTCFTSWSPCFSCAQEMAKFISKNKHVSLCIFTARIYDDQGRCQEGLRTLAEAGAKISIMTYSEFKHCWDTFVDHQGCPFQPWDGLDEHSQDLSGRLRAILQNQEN
Chain of Cytochrome P450 2C9 (Homo sapiens) (P11712 whole entry, looked up): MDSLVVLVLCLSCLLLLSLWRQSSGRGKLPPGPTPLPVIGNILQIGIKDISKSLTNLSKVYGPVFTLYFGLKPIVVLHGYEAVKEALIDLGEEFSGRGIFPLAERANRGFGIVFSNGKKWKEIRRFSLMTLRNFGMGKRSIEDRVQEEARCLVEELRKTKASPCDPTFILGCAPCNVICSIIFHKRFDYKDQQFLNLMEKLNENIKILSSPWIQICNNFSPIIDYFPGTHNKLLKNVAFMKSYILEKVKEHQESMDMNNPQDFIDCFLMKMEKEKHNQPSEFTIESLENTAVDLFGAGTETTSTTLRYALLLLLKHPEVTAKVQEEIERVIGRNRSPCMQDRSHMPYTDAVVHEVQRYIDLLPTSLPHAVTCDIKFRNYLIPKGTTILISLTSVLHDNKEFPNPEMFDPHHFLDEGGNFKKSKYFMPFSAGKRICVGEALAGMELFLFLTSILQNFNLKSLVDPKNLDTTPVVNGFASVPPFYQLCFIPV

As for `CC1=C(/C=C/C(C)=C/C=C/C(C)=C/C(=O)O)C(C)(C)CCC1O` (configuration not stated), the Potency entry in assay [1] and in assay [2] was “inactive” in each case.

`CC(=O)OCOC(=O)CN(CC(=O)OCOC(C)=O)c1ccccc1OCCOc1ccccc1N(CC(=O)OCOC(C)=O)CC(=O)OCOC(C)=O`: the Potency entry in [1] and in assay [2] was “inactive” throughout.

With `CNC(=O)[C@H]1O[C@@H](n2cnc3c(N)ncnc32)[C@H](O)[C@@H]1O`, the Potency result in assay [1] and in assay [2] was “inactive” throughout.

For `NC(C(=O)O)C(CC(=O)O)c1ccc(Cl)cc1` (configuration not stated), the Potency entry in assay [1] and in assay [2] was “inactive” in each case.

Take `CCCCCCCC/C=C\CCCCCCCC(=O)OCC(CO)OC(=O)CCCCCCC/C=C\CCCCCCCC` (configuration not stated): the activity change, negative = inhibition in assay [1] is -0.778% [at 6.83 µM]; in assay [2], 17.1% [at 3.88 µM].

On to `CCOC(=O)c1c(C)[nH]c2ccc3c(c12)CN1CCc2cc(OC)ccc2[C@@H]1O3`, for which the Potency in assay [3] was 0.158 µM (active); in assay [4] it was above 46 µM; in assay [5], above 46 µM. Moreover, the Potency result in assay [6], in [7], in assay [8], in assay [9], in [10] and in assay [1] was “inactive” throughout. In addition, the Potency entry in assay [11] is “inactive”.

For `O=C(NCCCCCCNC(=O)ON=C1CCCCC1)ON=C1CCCCC1`, the Potency entry in assay [1] and in assay [2] was “inactive” in each case.

In the case of `C=NCc1cc2c(OC[C@@H](O)CNC(C)(C)C)cccc2[nH]1`, the Potency entry in assay [1] and in assay [2] was “inactive” each time.

Take `NC(=O)N/N=C/c1ccc(Oc2ccc(F)cc2)cc1`: the Potency result in assay [1] and in [2] was “inactive” in each case.

With `O=P(O)(O)C(O)c1ccc2ccccc2c1` (configuration not stated), the Potency result in assay [1] and in assay [2] was “inactive” throughout.

With `c1ccc(Oc2nc(NC3CCCCC3)c3[nH]cnc3n2)cc1`, the Potency result in [1] and in assay [2] was “inactive” in each case.

In the case of `COc1ccc(-n2[nH]c3c4c(ncc3c2=O)CCCCC4)cc1`, the Potency result in assay [1] and in assay [2] was “inactive” each time.

Consider `C[C@]12CC[C@@H](O)C[C@@H]1CC[C@@H]1[C@@H]2CC[C@]2(C)C=CC[C@@H]12`, for which the Potency entry in assay [1] and in [2] was “inactive” each time.

On to `CCCCCCCCCCCCCC(=O)N[C@H](C)[C@@H](O)c1ccccc1`, for which the activity change, negative = inhibition was 6.45% [at 6.83 µM] in assay [1] and -4.17% [at 3.88 µM] in assay [2].

For the compound `Cc1cc(=O)oc2cc(NC(=O)C(CCCCN)NC(=O)C(CC3CCCCC3)NC(=O)OCC3c4ccccc4-c4ccccc43)ccc12` (configuration not stated) (Fmoc-[Cha]-Lys-{AMC}; configuration not given here), the Potency in assay [1] was 18.9 µM (active). Also, the Potency result in assay [2] was “inactive”.

As for `CCCCCCCC/C=C\C/C=C\C/C=C\CCCC(=O)O`, the activity change, negative = inhibition in [1] is -5.55% [at 6.83 µM]; in assay [2], 18.3% [at 3.88 µM].

Regarding `COc1ccc(/C=C\C(=O)Nc2ccccc2C(=O)O)cc1OC`, the activity change, negative = inhibition is -10.8% in [12] and -3.53% in assay [13]. Moreover, the Potency result in assay [3], in assay [6], in [15], in [16], in [7] and in [17] was “inactive” in each case. Also, the Potency entry in assay [10] and in [1] was “inactive” throughout. In [14], the activity, negative = inhibition is 7.79%. In addition, the Potency in [4] and in [5] was above 46 µM each time. Besides, the max response in assay [18] is -9.06%.

`Clc1ccc2ncnc(NCc3ccc4c(c3)OCO4)c2c1`: the Potency result in [1] and in [2] was “inactive” each time.

Take `N[C@H](C(=O)O)[C@H]1C[C@H]1C(=O)O`: the Potency entry in assay [1] and in assay [2] was “inactive” each time.

Consider `CCCCCCCC/C=C\C/C=C\C/C=C\CCCC(=O)NCCO`, for which the activity change, negative = inhibition in assay [1] was 9.89% [at 6.83 µM]; in [2], -21.6% [at 3.88 µM].

As to `CCCCCCOC(=O)C1(O)CC2OC1(C)n1c3ccccc3c3c4c(c5c6ccccc6n2c5c31)C(=O)NC4` (configuration not stated), the activity change, negative = inhibition was 19.5% [at 4.99 µM] in assay [1] and -23% [at 3.88 µM] in assay [2].
